# About 79,000 compounds went through this panel and 15% of them were active in at least one assay; those are over-represented in the sample as a whole. Unmarked numbers belong to inactive results. Calls of active or inactive are those of the source. No stated cut-off is given here; in the data, active means growth inhibition above about 70%; inactive means the rest.
# Tests used:
# [1] = NCI Yeast Anticancer Drug Screen. Data for the rad52 strain (AID 147);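 further: 0% = growth of vehicle-treated control cultures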; details: S. cerevisiae rad52 mutant growth inhibition, hits give high values
# Summary of the method: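 Vehicle-treated cultures served as the reference for growth inhibition of compound-exposed yeast bearing a DNA repair mutation.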
# [2] = NCI Yeast Anticancer Drug Screen. Data for the wt1 strain (AID 149);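 further: 0% = growth of vehicle-treated wt1 cultures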; details: S. cerevisiae wt1 strain (SPY 50644) growth inhibition, hits give high values
# Summary of the method: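 wt1 yeast, compound-treated; % growth inhibition vs vehicle control.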
# [3] = NCI Yeast Anticancer Drug Screen. Data for the rad50EPP+ strain (AID 151);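 further: 0% = growth of vehicle-treated control cultures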; details: S. cerevisiae rad50 mutant strain, hits give high values
# Summary of the method: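 In this screen, rad50EPP+ yeast were exposed to compounds. Growth inhibition was scored against vehicle-treated controls.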
# [4] = NCI Yeast Anticancer Drug Screen. Data for the mgt1 strain (AID 153); details: S. cerevisiae mgt1 mutant growth inhibition, hits give high values
# Summary of the method: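 mgt1 strain exposed; growth vs vehicle control recorded as inhibition.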
# [5] = NCI Yeast Anticancer Drug Screen. Data for the rad50 strain (AID 155);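 further: 0% = growth of vehicle-only cultures of the same strain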; details: S. cerevisiae rad50 strain growth inhibition, hits give high values
# Summary of the method: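 Genetically altered yeast (DNA repair pathway); compound treatment; growth inhibition vs vehicle ctrl.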
# [6] = NCI Yeast Anticancer Drug Screen. Data for the mec2-1 strain (AID 157); details: S. cerevisiae mec2-1 strain, hits give high values
# Summary of the method: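 Vehicle-treated cultures served as reference for growth inhibition of compound-exposed mec2-1 yeast.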
# [7] = NCI Yeast Anticancer Drug Screen. Data for the rad14 strain (AID 159);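 further: 0% = growth of vehicle-treated control cultures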; details: S. cerevisiae rad14 strain growth inhibition, hits give high values
# Summary of the method: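 Test compounds were applied to a repair-deficient yeast strain. Its growth was then compared with that of cultures given vehicle alone, and inhibition was expressed relative to those controls.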
# [8] = NCI Yeast Anticancer Drug Screen. Data for the sgs1 mgt1 strain (AID 161);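 further: 0% = growth of cultures given vehicle only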; details: S. cerevisiae sgs1 mgt1 strain, hits give high values
# Summary of the method: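 Test agents were incubated with a DNA-repair-mutant yeast strain. Growth was then read and compared against vehicle-treated controls.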
# [9] = NCI Yeast Anticancer Drug Screen. Data for the CLN2oe strain (AID 163);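 further: 0% = growth of vehicle-only control cultures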; details: S. cerevisiae CLN2oe strain, hits give high values
# Summary of the method: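 Inhibition relative to vehicle-treated yeast is reported. Cells: strain with genetic alteration in cell-cycle control, grown with compound.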
# [10] = NCI Yeast Anticancer Drug Screen. Data for the cln2 rad14 strain (AID 165);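 further: 0% = growth equal to vehicle treated cultures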; details: S. cerevisiae cln2 rad14 strain, hits give high values
# Summary of the method: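 Each compound was tested on cln2 rad14 yeast. Inhibition of growth was calculated against vehicle-exposed controls.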
# [11] = NCI Yeast Anticancer Drug Screen. Data for the bub3 strain (AID 167); details: S. cerevisiae bub3 mutant strain, hits give high values
# Summary of the method: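 Yeast carrying a defined mutation is treated with each compound, and growth is compared with that of vehicle-exposed cells to give inhibition.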
# [12] = NCI Yeast Anticancer Drug Screen. Data for the wt2 strain (AID 169);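 further: 0% = growth of vehicle-treated yeast cultures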; details: S. cerevisiae wt2 strain growth inhibition, hits give high values
# Summary of the method: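 Inhibition of yeast growth was determined after compound treatment, normalised to controls receiving only vehicle.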
# [13] = NCI Yeast Anticancer Drug Screen. Data for the mlh1 strain (AID 171);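 further: 0% = growth of vehicle-treated control cultures of the same strain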; details: S. cerevisiae mlh1 strain growth inhibition, hits give high values
# Summary of the method: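 Vehicle-normalised growth inhibition of a repair- or checkpoint-altered yeast strain following compound treatment.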
# [14] = NCI Yeast Anticancer Drug Screen. Data for the sgs1 strain (AID 173);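 further: 0% = growth of vehicle-only control cultures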; details: S. cerevisiae sgs1 mutant, hits give high values
# Summary of the method: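 Screen format: yeast with repair or checkpoint alterations, compound exposure, growth read relative to vehicle.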
# [15] = NCI Yeast Anticancer Drug Screen. Data for the mlh1 rad18 strain (AID 175); details: S. cerevisiae mlh1 rad18 strain growth inhibition, hits give high values
# Summary of the method: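 Vehicle-treated cultures served as the reference for growth inhibition in a yeast strain carrying DNA damage repair alterations exposed to each compound.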
# [16] = NCI Yeast Anticancer Drug Screen. Data for the rad18 strain (AID 177); details: S. cerevisiae rad18 mutant growth inhibition, hits give high values
# Summary of the method: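 Test articles were incubated with altered yeast defective in DNA damage repair. Results are given as inhibition of growth versus vehicle.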
# [17] = at 5.0 µM (retest, dose inferred, filed as 0.5)
# [18] = at 50.0 µM (retest, dose inferred, filed as 5.0)
smiles,measurement,setting,value
CCOC(=O)c1cnc2c(C(F)(F)F)cccc2c1N=[N+]=[N-],growth inhibition,[1]; at 1.2 µM,3%
same,growth inhibition,[1]; at 3.7 µM,2%
same,growth inhibition,[1]; at 11.0 µM,2%
same,growth inhibition,[1]; at 33.0 µM,42%
same,growth inhibition,[1]; at 100.0 µM,95% (active)
same,growth inhibition,[2]; at 1.2 µM,10%
same,growth inhibition,[2]; at 3.7 µM,1%
same,growth inhibition,[2]; at 11.0 µM,1%
same,growth inhibition,[2]; at 33.0 µM,37%
same,growth inhibition,[2]; at 100.0 µM,87% (active)
same,growth inhibition,[3]; at 1.2 µM,4%
same,growth inhibition,[3]; at 3.7 µM,0%
same,growth inhibition,[3]; at 11.0 µM,-5%
same,growth inhibition,[3]; at 33.0 µM,86% (active)
same,growth inhibition,[3]; at 100.0 µM,97% (active)
same,growth inhibition,[4]; at 1.2 µM,0%
same,growth inhibition,[4]; at 3.7 µM,-2%
same,growth inhibition,[4]; at 11.0 µM,1%
same,growth inhibition,[4]; at 33.0 µM,52%
same,growth inhibition,[4]; at 100.0 µM,93% (active)
same,growth inhibition,[5]; at 1.2 µM,-6%
same,growth inhibition,[5]; at 3.7 µM,-17%
same,growth inhibition,[5]; [17],15%
same,growth inhibition,[5]; at 11.0 µM,20%
same,growth inhibition,[5]; at 33.0 µM,42%
same,growth inhibition,[5]; [18],8%
same,growth inhibition,[5]; at 50.0 µM,29.4%
same,growth inhibition,[5]; at 100.0 µM,95% (active)
same,growth inhibition,[6]; at 1.2 µM,-3%
same,growth inhibition,[6]; at 3.7 µM,-4%
same,growth inhibition,[6]; [17],2%
same,growth inhibition,[6]; at 11.0 µM,-4%
same,growth inhibition,[6]; at 33.0 µM,25%
same,growth inhibition,[6]; [18],-5%
same,growth inhibition,[6]; at 50.0 µM,17.6%
same,growth inhibition,[6]; at 100.0 µM,89% (active)
same,growth inhibition,[7]; at 1.2 µM,3%
same,growth inhibition,[7]; at 3.7 µM,4%
same,growth inhibition,[7]; at 11.0 µM,3%
same,growth inhibition,[7]; at 33.0 µM,52%
same,growth inhibition,[7]; at 100.0 µM,98% (active)
same,growth inhibition,[8]; [17],5%
same,growth inhibition,[8]; [18],31%
same,growth inhibition,[8]; at 50.0 µM,0.9%
same,growth inhibition,[9]; at 1.2 µM,-1%
same,growth inhibition,[9]; at 3.7 µM,-1%
same,growth inhibition,[9]; at 11.0 µM,-2%
same,growth inhibition,[9]; at 33.0 µM,21%
same,growth inhibition,[9]; at 100.0 µM,73% (active)
same,growth inhibition,[10]; [17],45%
same,growth inhibition,[10]; [18],24%
same,growth inhibition,[10]; at 50.0 µM,84.7% (active)
same,growth inhibition,[11]; at 1.2 µM,-2%
same,growth inhibition,[11]; at 3.7 µM,-3%
same,growth inhibition,[11]; [17],-3%
same,growth inhibition,[11]; at 11.0 µM,-4%
same,growth inhibition,[11]; at 33.0 µM,20%
same,growth inhibition,[11]; [18],91% (active)
same,growth inhibition,[11]; at 50.0 µM,67.3%
same,growth inhibition,[11]; at 100.0 µM,92% (active)
same,growth inhibition,[12]; at 1.2 µM,-1%
same,growth inhibition,[12]; at 3.7 µM,1%
same,growth inhibition,[12]; at 11.0 µM,2%
same,growth inhibition,[12]; at 33.0 µM,68%
same,growth inhibition,[12]; at 100.0 µM,99% (active)
same,growth inhibition,[13]; at 1.2 µM,-1%
same,growth inhibition,[13]; at 3.7 µM,0%
same,growth inhibition,[13]; at 11.0 µM,-1%
same,growth inhibition,[13]; at 33.0 µM,56%
same,growth inhibition,[13]; at 100.0 µM,98% (active)
same,growth inhibition,[14]; at 1.2 µM,1%
same,growth inhibition,[14]; at 3.7 µM,-2%
same,growth inhibition,[14]; at 11.0 µM,-7%
same,growth inhibition,[14]; at 33.0 µM,67%
same,growth inhibition,[14]; at 100.0 µM,97% (active)
same,growth inhibition,[15]; [17],1%
same,growth inhibition,[15]; [18],21%
same,growth inhibition,[15]; at 50.0 µM,94.8% (active)
same,growth inhibition,[16]; at 1.2 µM,-5%
same,growth inhibition,[16]; at 3.7 µM,-8%
same,growth inhibition,[16]; at 11.0 µM,-10%
same,growth inhibition,[16]; at 33.0 µM,40%
same,growth inhibition,[16]; at 100.0 µM,94% (active)
O=c1ssc2ncccc12,growth inhibition,[1]; at 1.2 µM,3%
same,growth inhibition,[1]; at 3.7 µM,15%
same,growth inhibition,[1]; at 11.0 µM,71% (active)
same,growth inhibition,[1]; at 33.0 µM,95% (active)
same,growth inhibition,[1]; at 100.0 µM,99% (active)
same,growth inhibition,[2]; at 1.2 µM,2%
same,growth inhibition,[2]; at 3.7 µM,-2%
same,growth inhibition,[2]; at 11.0 µM,11%
same,growth inhibition,[2]; at 33.0 µM,47%
same,growth inhibition,[2]; at 100.0 µM,97% (active)
same,growth inhibition,[3]; at 1.2 µM,-5%
same,growth inhibition,[3]; at 3.7 µM,6%
same,growth inhibition,[3]; at 11.0 µM,45%
same,growth inhibition,[3]; at 33.0 µM,86% (active)
same,growth inhibition,[3]; at 100.0 µM,97% (active)
same,growth inhibition,[4]; at 1.2 µM,-1%
same,growth inhibition,[4]; at 3.7 µM,10%
same,growth inhibition,[4]; at 11.0 µM,41%
same,growth inhibition,[4]; at 33.0 µM,84% (active)
same,growth inhibition,[4]; at 100.0 µM,99% (active)
same,growth inhibition,[5]; at 1.2 µM,15%
same,growth inhibition,[5]; at 3.7 µM,49%
same,growth inhibition,[5]; [17],24%
same,growth inhibition,[5]; at 11.0 µM,82% (active)
same,growth inhibition,[5]; at 33.0 µM,97% (active)
same,growth inhibition,[5]; [18],99% (active)
same,growth inhibition,[5]; at 50.0 µM,97.1% (active)
same,growth inhibition,[5]; at 100.0 µM,99% (active)
same,growth inhibition,[6]; at 1.2 µM,3%
same,growth inhibition,[6]; at 3.7 µM,6%
same,growth inhibition,[6]; [17],14%
same,growth inhibition,[6]; at 11.0 µM,29%
same,growth inhibition,[6]; at 33.0 µM,83% (active)
same,growth inhibition,[6]; [18],96% (active)
same,growth inhibition,[6]; at 50.0 µM,91.2% (active)
same,growth inhibition,[6]; at 100.0 µM,97% (active)
same,growth inhibition,[7]; at 1.2 µM,7%
same,growth inhibition,[7]; at 3.7 µM,14%
same,growth inhibition,[7]; at 11.0 µM,49%
same,growth inhibition,[7]; at 33.0 µM,97% (active)
same,growth inhibition,[7]; at 100.0 µM,99% (active)
same,growth inhibition,[8]; [17],31%
same,growth inhibition,[8]; [18],96% (active)
same,growth inhibition,[8]; at 50.0 µM,93.2% (active)
same,growth inhibition,[9]; at 1.2 µM,-7%
same,growth inhibition,[9]; at 3.7 µM,6%
same,growth inhibition,[9]; at 11.0 µM,45%
same,growth inhibition,[9]; at 33.0 µM,85% (active)
same,growth inhibition,[9]; at 100.0 µM,97% (active)
same,growth inhibition,[10]; [17],21%
same,growth inhibition,[10]; [18],90% (active)
same,growth inhibition,[10]; at 50.0 µM,49.6%
same,growth inhibition,[11]; at 1.2 µM,2%
same,growth inhibition,[11]; at 3.7 µM,4%
same,growth inhibition,[11]; [17],23%
same,growth inhibition,[11]; at 11.0 µM,36%
same,growth inhibition,[11]; at 33.0 µM,87% (active)
same,growth inhibition,[11]; [18],97% (active)
same,growth inhibition,[11]; at 50.0 µM,93.2% (active)
same,growth inhibition,[11]; at 100.0 µM,98% (active)
same,growth inhibition,[12]; at 1.2 µM,-6%
same,growth inhibition,[12]; at 3.7 µM,-4%
same,growth inhibition,[12]; at 11.0 µM,15%
same,growth inhibition,[12]; at 33.0 µM,57%
same,growth inhibition,[12]; at 100.0 µM,98% (active)
same,growth inhibition,[13]; at 1.2 µM,9%
same,growth inhibition,[13]; at 3.7 µM,20%
same,growth inhibition,[13]; at 11.0 µM,56%
same,growth inhibition,[13]; at 33.0 µM,95% (active)
same,growth inhibition,[13]; at 100.0 µM,99% (active)
same,growth inhibition,[14]; at 1.2 µM,4%
same,growth inhibition,[14]; at 3.7 µM,12%
same,growth inhibition,[14]; at 11.0 µM,72% (active)
same,growth inhibition,[14]; at 33.0 µM,96% (active)
same,growth inhibition,[14]; at 100.0 µM,99% (active)
same,growth inhibition,[15]; [17],56%
same,growth inhibition,[15]; [18],98% (active)
same,growth inhibition,[15]; at 50.0 µM,96.7% (active)
same,growth inhibition,[16]; at 1.2 µM,7%
same,growth inhibition,[16]; at 3.7 µM,27%
same,growth inhibition,[16]; at 11.0 µM,74% (active)
same,growth inhibition,[16]; at 33.0 µM,97% (active)
same,growth inhibition,[16]; at 100.0 µM,99% (active)
